# Laboratory results taken from ChEMBL document CHEMBL3988442, “University of Dundee, Small-Polar-MMV Screening Library” (2021).
# In all, about 69,000 compounds went through this assay and about 1,000 (1.4%) showed an effect of 50% or more. The full list was thinned out, with strong results kept by preference.
# System: Leishmania donovani
# Assay: Leishmania intramacrophage assay
# Assay type: functional, organism-based
# Set-up: scale not given: in the data most compounds retested in dose-response had high values
structure (smiles),measurement,setting,value
CN(Cc1ccccc1)S(=O)(=O)N1C[C@H](C2CC2)[C@@H](N)C1,Percent Effect,"30.3 µM, […]",11.31%
Cc1nc(CN(C)C2CCN(CCc3cnn(C)c3)C2)no1 (centres undefined),Percent Effect,30 µM,5.885%
COc1ccc(CCN2CCCC(Cn3nc(C)nc3C)C2)cc1 (centres undefined),Percent Effect,"30 µM, 30.03 µM",18.76%
Cc1noc(CN(C)CC2CCN(CCO)CC2)n1,Percent Effect,"30.3 µM, […]",19.09%
Cc1nc(C)n(CC2CCCN(CCc3ccccc3)C2)n1 (centres undefined),Percent Effect,30 µM,25.36%
Cc1nc(CN(C)C2CCN(CCc3ccc4c(c3)CCO4)C2)no1 (centres undefined),Percent Effect,30 µM,14.02%
CCc1nc(CN(C)C2CCN(CCc3ccncc3)C2)no1 (centres undefined),Percent Effect,"30.3 µM, […]",23.01%
O=C(CCOc1ccccc1)NS(=O)(=O)Cc1ccccc1,Percent Effect,"30.3 µM, […]",8.588%
CCO[C@H]1CC[C@H]2[C@H]1OCCN2C(=O)CC1=CCCCC1,Percent Effect,"30.3 µM, […]",2.273%
Cn1cnc(S(=O)(=O)N2CCCC2)c1Cl,Percent Effect,"30 µM, 30.03 µM",14.79%
O=C(NCCc1cccc(F)c1)c1nc2c(s1)CCCN2C(=O)C1CC1,Percent Effect,"30.3 µM, […]",44.4%
CCN(Cc1ccoc1)C(C(N)=O)c1cccc(Br)c1 (centres undefined),Percent Effect,"30.3 µM, […]",23.25%
CN(c1ncc(S(N)(=O)=O)s1)C1CCc2ccccc2C1 (centres undefined),Percent Effect,"30.3 µM, […]",53.12%
CN(c1ncc(S(N)(=O)=O)s1)C1CCC1,Percent Effect,"30.3 µM, […]",27.02%
CN(c1ncc(S(N)(=O)=O)s1)C1CCc2ccccc21 (centres undefined),Percent Effect,"30.3 µM, […]",21.68%
O=C(NC1CCC1)C1=NOC2(CCN(Cc3ccccc3)C2)C1 (centres undefined),Percent Effect,"30.3 µM, […]",18.41%
CNC(=O)CN1CCOCC2(C1)CN(C(=O)CC(C)C)CCO2.O=C(O)C(F)(F)F (centres undefined),Percent Effect,"30.3 µM, […]",52.6%
CCCC(=O)N1CCOC2(COCCN(CC(=O)NC)C2)C1.O=C(O)C(F)(F)F (centres undefined),Percent Effect,"30.3 µM, […]",-9.456%
CNC(=O)CN1CCOCC2(C1)CN(C(=O)C(C)C)CCO2.O=C(O)C(F)(F)F (centres undefined),Percent Effect,"30.3 µM, […]",-36.06%
NCCc1n[nH]c(=O)n1-c1cccc2ccccc12,Percent Effect,"30.3 µM, […]",-1.188%
COc1ccc2nnc(CCCC(=O)NCc3ccccc3OC)n2n1,Percent Effect,"30.3 µM, […]",-10.21%
COc1ccc2nnc(CCCC(=O)NCc3ccccc3F)n2n1,Percent Effect,"30.3 µM, […]",59.63%
COc1ccc2nnc(CCCC(=O)NCc3ccccc3)n2n1,Percent Effect,"30.3 µM, […]",-8.358%
Cn1nccc1CNC(=O)CCn1nc(C(F)(F)F)cc1C1CC1,Percent Effect,"30.3 µM, […]",-48.51%
CCCc1cc(=O)[nH]c(-n2nc(-c3cccs3)cc2N)n1,Percent Effect,"30.3 µM, […]",-5.205%
CCc1c(C)nc(-n2nc(C3CC3)cc2NC(C)=O)[nH]c1=O,Percent Effect,"30.3 µM, […]",18.69%
Cc1cc(=O)[nH]c(-n2nc(-c3ccccc3)cc2N)n1,Percent Effect,"30.3 µM, […]",15.58%
Cc1cc(=O)[nH]c(-n2nc(-c3cccs3)cc2N)n1,Percent Effect,"30.3 µM, […]",-7.901%
Cc1cc(=O)[nH]c(-n2nc(C3CC3)cc2N)n1,Percent Effect,"30.3 µM, […]",77.1%
CC(=O)Nc1cc(C2CC2)nn1-c1nc(C)c(C)c(=O)[nH]1,Percent Effect,"30.3 µM, […]",-16.88%
Cc1nc(-n2nc(C3CC3)cc2NC(=O)C(C)C)[nH]c(=O)c1C,Percent Effect,"30.3 µM, […]",15.32%
CCCc1cc(=O)[nH]c(-c2cccc(CN3CCCCCC3)c2)n1,Percent Effect,"30.3 µM, […]",-12.61%
CC(C)c1cc(=O)[nH]c(C(C)(C)N)n1.Cl,Percent Effect,"30.3 µM, […]",-1.615%
CC(NC(=O)CCc1nc(C(C)(C)C)no1)c1nnc2n1CCC2 (centres undefined),Percent Effect,"30.3 µM, […]",10.79%
CNC(=O)CCS(=O)(=O)Cc1cc(Cl)c2c(c1)OCCO2,Percent Effect,30 µM,6.265%
O=C(CN1CCC(C(=O)c2cc(F)ccc2F)CC1)NC1CC1,Percent Effect,"30.3 µM, […]",20.49%
CNC(=O)C(NC(=O)CCc1cccc(OC2CCCC2)c1)C(C)C (centres undefined),Percent Effect,"30.3 µM, […]",1.65%
Cc1nsc(C(=O)NCCCc2ccccc2)n1,Percent Effect,"30.3 µM, […]",7.564%
Cc1nc(C2CCCN2C(=O)Cn2cncn2)no1 (centres undefined),Percent Effect,30 µM,21.12%
CCOC(=O)c1sc2ccsc2c1CNC(=O)COC,Percent Effect,30 µM,13.66%
O=C(NCC(O)c1ccoc1)Nc1cccs1 (centres undefined),Percent Effect,"30.3 µM, […]",10.34%
CCC(CC)(CCO)CNC(=O)c1ccon1,Percent Effect,"30.3 µM, […]",7.917%
COCc1ccccc1CNCc1c(C(C)C)nn(C)c1N(C)C,Percent Effect,30 µM,21.29%
CC(C)c1nn(C)c(N(C)C)c1CNCc1ccccc1CN(C)C,Percent Effect,"30 µM, 30.03 µM",50.34%
CC(C)c1nn(C)c(N(C)C)c1CNCc1ccccc1CO.Cl,Percent Effect,30 µM,5.046%
O=C1N(C2CCCCC2)CCCC12CCN(S(=O)(=O)c1cccnc1)C2 (centres undefined),Percent Effect,"30.3 µM, […]",18%
CNC(=O)[C@H]1C[C@@H]2CN(Cc3ccccc3)C[C@H]1O2.O=C(O)C(F)(F)F,Percent Effect,"30.3 µM, […]",55.32%
O=C(NC1CC1)[C@@H]1C[C@@H]2CCN(Cc3ccoc3)C[C@@H]2O1.O=C(O)C(F)(F)F,Percent Effect,"30.3 µM, […]",29.69%
O=C(NC1CC1)[C@H]1C[C@@H]2CCN(CCc3ccccc3)C[C@H]2O1.O=C(O)C(F)(F)F,Percent Effect,"30 µM, 30.03 µM",7.043%
CNC(=O)[C@H]1C[C@@H]2CN(Cc3ccc(C)cc3)C[C@H]1O2.O=C(O)C(F)(F)F,Percent Effect,"30.3 µM, […]",47.12%
O=C(NC1CCC1)[C@@H]1C[C@@H]2CCN(CCc3ccccc3)C[C@H]2O1.O=C(O)C(F)(F)F,Percent Effect,"30.3 µM, […]",-19.62%
COCCNC(=O)[C@H]1C[C@@H]2CCN(CCc3ccccc3)C[C@@H]2O1.O=C(O)C(F)(F)F,Percent Effect,"30.3 µM, […]",34.91%
CNC(=O)[C@H]1C[C@@H]2CN(Cc3cccc(C)c3)C[C@H]1O2.O=C(O)C(F)(F)F,Percent Effect,"30.3 µM, […]",36.09%
O=C(NC1CCCC1)[C@@H]1C[C@@H]2CCN(Cc3ccoc3)C[C@H]2O1.O=C(O)C(F)(F)F,Percent Effect,"30.3 µM, […]",62.18%
CC(C)NC(=O)[C@@H]1C[C@@H]2CCN(Cc3ccoc3)C[C@H]2O1.O=C(O)C(F)(F)F,Percent Effect,"30.3 µM, […]",11.62%
O=C(NCC1CC1)[C@H]1C[C@@H]2CCN(CCc3ccccc3)C[C@H]2O1.O=C(O)C(F)(F)F,Percent Effect,"30.3 µM, […]",-22.31%
COCCNC(=O)[C@H]1C[C@@H]2CCN(CCc3ccccc3)C[C@H]2O1.O=C(O)C(F)(F)F,Percent Effect,"30.3 µM, […]",57.9%
CNC(=O)[C@H]1C[C@@H]2CCN(CCc3ccccc3)C[C@@H]2O1.O=C(O)C(F)(F)F,Percent Effect,"30.3 µM, […]",53.78%
CC(C)NC(=O)[C@@H]1C[C@@H](N)CN1C(=O)CCSCc1ccccc1,Percent Effect,"30.3 µM, […]",17.42%
CCC[C@H]1CN(CCS(C)(=O)=O)C[C@@H]1NC(=O)c1cc(CC)on1,Percent Effect,"30.3 µM, […]",-7.054%
CCS(=O)(=O)NCC1OCCc2cn(CCOC)nc21 (centres undefined),Percent Effect,"30.3 µM, […]",22.39%
CNc1nc(CNC(=O)Nc2cccc(COCCOC(C)C)c2)cs1,Percent Effect,"30.3 µM, […]",10.56%
Cc1cc(O)n2nc(C3CCN(C(=O)c4ccccn4)CC3)cc2n1,Percent Effect,"30.3 µM, […]",-30.04%
O=C(NCCCn1cncn1)N1CCCCCC1,Percent Effect,30 µM,20.62%
CCS(=O)(=O)NCCNC(=O)c1cc(Cl)c2c(c1)OCCCO2,Percent Effect,"30 µM, 30.03 µM",35.29%
COc1cccc2c1OCCCN(Cc1ncccc1C(=O)O)C2,Percent Effect,"30.3 µM, […]",-9.577%
CN(CCCOc1ccccc1)C(=O)CN1CCc2cncnc2C1,Percent Effect,"30 µM, 30.03 µM",6.848%
N[C@@H]1CC[C@@H](NC(=O)c2ccccc2OC(F)(F)C(F)F)C1,Percent Effect,"30.3 µM, […]",-30%
Cc1noc([C@]23COC[C@H]2CN(C(=O)COC2CCCC2)C3)n1,Percent Effect,"30.3 µM, […]",14.27%
Cc1noc([C@]23COC[C@H]2CN(C(=O)Cc2ccsc2)C3)n1,Percent Effect,"30.3 µM, […]",57.44%
CCOCC(=O)N1C[C@@H]2COC[C@]2(c2nc(C)no2)C1,Percent Effect,"30.3 µM, […]",46.85%
O=C(O)C(F)(F)F.c1cc(CN2CCC3(CCOCC3COCC3CC3)CC2)co1 (centres undefined),Percent Effect,"30.3 µM, […]",12%
Fc1cccc(N2CCCC3(CN(Cc4nccs4)CCO3)C2)c1.O=C(O)C(F)(F)F.O=C(O)C(F)(F)F (centres undefined),Percent Effect,"30.3 µM, […]",41.24%
Fc1cccc(N2CCCC3(C2)CN(c2ncccn2)CCO3)c1.O=C(O)C(F)(F)F.O=C(O)C(F)(F)F (centres undefined),Percent Effect,"30 µM, 30.03 µM",0.139%
c1cncc(C2=NOC3(CCN(Cc4c[nH]c5ccccc45)CC3)C2)c1,Percent Effect,"30.3 µM, […]",11.25%
c1ccc(C2=NOC3(CCN(Cc4c[nH]c5ccccc45)CC3)C2)cc1,Percent Effect,"30.3 µM, […]",96.36%
CC(C)C1=NOC2(CCN(Cc3c[nH]c4ccccc34)CC2)C1,Percent Effect,"30.3 µM, […]",1.888%
CN(C(=O)c1ccc(S(=O)(=O)NC(C)(C)C)cc1)C1(C#N)CCC1,Percent Effect,"30.3 µM, […]",6.383%
CN1CCN(Cc2nnc(C3CCN(CC4CC4)CC3)n2C)CC1,Percent Effect,"30 µM, 30.03 µM",36.3%
CN1CCC(c2nnc(CN3CCC(O)CC3)n2C)CC1,Percent Effect,"30 µM, 30.03 µM",13.07%
CC(C)=CCN1CCC(c2nnc(CN3CCN(C)CC3)n2C)CC1,Percent Effect,"30.3 µM, […]",50.84%
CCc1sc(-c2nnc(CNC(C)Cn3cccn3)o2)cc1C (centres undefined),Percent Effect,"30.3 µM, […]",-1.714%
O=C(c1cnc(Nc2ccccc2)nc1)N1CCC(O)(CO)CC1,Percent Effect,"30.3 µM, […]",-16.52%
CC(Cn1cccn1)NCc1cnc(N2CCCC2)nc1 (centres undefined),Percent Effect,"30.3 µM, […]",6.002%
c1ccc(Cn2cccn2)c(CNCc2cnc(N3CCCC3)nc2)c1,Percent Effect,"30.3 µM, […]",54.07%
c1cnn(CCNCc2cnc(N3CCCC3)nc2)c1,Percent Effect,"30.3 µM, […]",36.96%
O=C(O)C(F)(F)F.O=C(O)C(F)(F)F.c1coc(CN2CCCn3c(CN4CCOCC4)nnc3C2)c1,Percent Effect,"30.3 µM, […]",2.025%
O=c1ccc(-c2cccs2)nn1CN1CCN(c2ccccn2)CC1,Percent Effect,"30.3 µM, […]",5.805%
CCN(CC)CCNS(=O)(=O)c1cccc(CSC)c1,Percent Effect,"30.3 µM, […]",-28.14%
CCNS(=O)(=O)c1cccc(CSC)c1,Percent Effect,"30.3 µM, […]",64.35%
CSCc1cccc(S(=O)(=O)NCCO)c1,Percent Effect,"30.3 µM, […]",7.47%
O=C(NCc1ccccn1)NC1CCOc2ccccc21 (centres undefined),Percent Effect,"30 µM, 30.03 µM",24.88%
Cc1cc(CN(C)C(=O)c2ccc(F)cc2F)no1,Percent Effect,"30.3 µM, […]",-6.199%
Cc1ccc(CN2CCOC(c3cnccn3)C2)s1 (centres undefined),Percent Effect,"30.3 µM, […]",57.91%
Cc1ccc(CN2CCCC(c3cnccn3)C2)s1 (centres undefined),Percent Effect,"30.3 µM, […]",27.06%
Cc1ccc(CN2CCC(c3cnccn3)CC2)s1,Percent Effect,"30.3 µM, […]",12.08%
COc1ccc(CNC(C)c2ccc(Cl)c(Cl)c2)c(OC)c1OC (centres undefined),Percent Effect,"30.3 µM, […]",55.53%
COc1ccc(CNC(C)c2cccc(Cl)c2)c(OC)c1OC (centres undefined),Percent Effect,"30 µM, 30.03 µM",25.49%
COc1ccc(CNC(C)c2ccc(Cl)cc2)c(OC)c1OC (centres undefined),Percent Effect,"30.3 µM, […]",11.12%
